Data as given in the supplement of paper PMC6555819.

Assays:
Test in all cases: PBM binding z-score (relative to random genomic background probes); higher = stronger binding; sequences stand for … in GC…GCGATTGACAGCGTAGAATGAAGG
[1] = test system: PPARg:RXRa DBDmut IVT, anti-RXR (DBD mutation: RXRa K156A/R161A, NR concentration 270 nM, RXRa partner concentration 90 nM)
Procedure, shortened: (§1)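 Binding buffer was PBS pH 7.4 with 2% milk, 0.02% Triton X-100, 1 mM DTT, 0.2 mg/mL BSA and 0.4 mg/ml salmon testes DNA. In it, ligand-free nuclear receptor dimers were incubated 1 h on custom Agilent 4×180K protein-binding microarrays carrying double-stranded probes. Antibodies against each partner (one per run) detected binding, and z-scores were calculated against random background probes after regression normalization of scanned fluorescence.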

[2] = test system: PPARg:RXRa IVT, anti-PPARg (NR concentration 270 nM, RXRa partner concentration 90 nM)
Procedure, shortened: as §1

[3] = test system: PPARg DBDmut IVT, anti-PPARg (DBD mutation: PPARg1 K132A/R137A, NR concentration 270 nM)
Procedure, shortened: as §1

[4] = test system: PPARg homodimer (NR concentration 180 nM)
Procedure, shortened: as §1

[5] = test system: PXR:RXRa (NR concentration 270 nM, RXRa partner concentration 90 nM)
Procedure, shortened: as §1

[6] = test system: PXR homodimer (NR concentration 270 nM)
Procedure, shortened: as §1

[7] = test system: RARa:RXR (NR concentration 270 nM, RXRa partner concentration 90 nM)
Procedure, shortened: as §1

[8] = test system: RARa homodimer (NR concentration 270 nM)
Procedure, shortened: as §1

[9] = test system: RARb:RXRa (NR concentration 270 nM, RXRa partner concentration 90 nM)
Procedure, shortened: as §1

[10] = test system: RARb homodimer (NR concentration 270 nM)
Procedure, shortened: as §1

[11] = test system: RARg:RXRa (NR concentration 270 nM, RXRa partner concentration 90 nM)
Procedure, shortened: as §1

[12] = test system: RARg homodimer (NR concentration 270 nM)
Procedure, shortened: as §1

[13] = test system: RXRa DBDmut IVT, anti-RXR (DBD mutation: RXRa K156A/R161A, NR concentration 90 nM)
Procedure, shortened: as §1

[14] = test system: RXRa homodimer (NR concentration 180 nM)
Procedure, shortened: as §1

[15] = test system: THRa:RXRa (NR concentration 90 nM, RXRa partner concentration 90 nM)
Procedure, shortened: as §1

[16] = test system: THRa homodimer (NR concentration 90 nM)
Procedure, shortened: as §1

[17] = test system: VDR homodimer (NR concentration 270 nM)
Procedure, shortened: as §1

Row | Sequence | PBM binding z-score [1] | PBM binding z-score [2] | PBM binding z-score [3] | PBM binding z-score [4] | PBM binding z-score [5] | PBM binding z-score [6] | PBM binding z-score [7] | PBM binding z-score [8] | PBM binding z-score [9] | PBM binding z-score [10] | PBM binding z-score [11] | PBM binding z-score [12] | PBM binding z-score [13] | PBM binding z-score [14] | PBM binding z-score [15] | PBM binding z-score [16] | PBM binding z-score [17]
1 | CGAAGTAGGTCACCAGGACAGTGAAGAGGTTGGA | 8.22 | 8.92 | 0.944 | 1.76 | 1.71 | 0.236 | 2.78 | 0.426 | 3.99 | 3.32 | 4.39 | 5.16 | 1.03 | 3.57 | 2.85 | 1.2 | 0.581
2 | ATATGTAGGTTAGGGTCTTTCAGAAAGTAGGGAA | 6.29 | 6.62 | 2.64 | 2.25 | 0.93 | 1.06 | 1.2 | 1.44 | 0.945 | 0.963 | 0.711 | 0.651 | 0.741 | 0.743 | 1.51 | 1.22 | 0.739
3 | ATATGTAGGTTAGGGTCATTCCGAAAGTAGGGAA | 6.18 | 6.86 | 1.28 | 2.67 | 4.29 | 1.79 | 4.8 | 1.82 | 3.43 | 3.13 | 3.89 | 2.85 | 2.61 | 5.22 | 4.18 | 3.01 | 3.59
4 | CGAACTAGGTCAACAGGACAGTGAAGAGGTTGGA | 8.18 | 8.23 | 0.713 | 1.93 | 1.28 | 0.261 | 2.27 | 0.467 | 4.23 | 3.39 | 4.36 | 5.29 | 1.54 | 3.09 | 2.81 | 0.737 | 0.504
5 | CGAGCTAGGTCAAAGGACAGTGAAAGGCGACGTA | 3.53 | 3.85 | -0.971 | 1.2 | 1.01 | -0.591 | 2.39 | -0.312 | 4.04 | 2.82 | 4.31 | 4.87 | 1.29 | 2.99 | 2.3 | 0.253 | 0.416
6 | ATATGTAGGTTAGGCTCATTCAGAAAGTAGGGAA | 6.49 | 5.75 | 1.4 | 0.501 | -0.124 | 0.16 | -0.184 | 0.657 | 0.339 | 0.0368 | 0.252 | 0.612 | 0.0964 | 0.205 | 0.086 | -0.237 | -0.178
7 | CGAACTAGGCCAAAGGACAGTGAAAGGCGACGTA | 5.96 | 5.66 | -0.194 | 0.351 | -0.549 | -0.424 | -0.24 | -0.451 | 1.33 | 0.837 | 0.441 | 1.2 | -0.376 | 0.196 | -0.277 | -0.915 | -0.627
8 | ATATGTAGGGTAGGGTCATTCAGAAAGTAGGGAA | 6.28 | 5.96 | 4.11 | 2.93 | 4.39 | 2.67 | 4.44 | 2.33 | 3.21 | 3.53 | 3.55 | 2.77 | 2.93 | 4.34 | 4.11 | 3.7 | 4.73
9 | CGAACTCGGTCAAAGGACAGTGAAAGGCGACGTA | 2.71 | 3.18 | -0.87 | 0.102 | -0.0185 | -0.567 | 0.43 | -0.278 | 2.56 | 1.9 | 2.15 | 2.76 | 0.447 | 0.907 | 0.713 | -0.276 | -0.121
10 | ATATGTAGGTTAAGGTCATTCAGAAAGTAGGGAA | 7.09 | 7.46 | 2.29 | 3.37 | 4.99 | 3.21 | 4.73 | 2.27 | 4.35 | 4.18 | 4.81 | 4.96 | 2.75 | 4.96 | 4.41 | 4.8 | 4.05
11 | CGATCTAGGTCACCAGGACAGTGAAGAGGTTGGA | 8.32 | 8.59 | 0.925 | 1.88 | 1.46 | -0.089 | 2.44 | -0.0617 | 4.03 | 3.47 | 4.36 | 5.15 | 1.35 | 3.32 | 3.44 | 2.13 | 0.435
12 | ATATGTAGGTTAGGGTCATTCATAAAGTAGGGAA | 6.2 | 7.14 | 4.07 | 4.85 | 4.73 | 2.83 | 4.99 | 2.19 | 3.63 | 3.59 | 4.05 | 3 | 2.76 | 5.31 | 4.21 | 3.65 | 4.32
13 | ATATGTAGGTTCGGGTCATTCAGAAAGTAGGGAA | 3.06 | 4.01 | 1.7 | 2.61 | 3.53 | 1.57 | 3.97 | 1.72 | 2.5 | 2.51 | 2.82 | 2.25 | 2.71 | 3.45 | 3.7 | 2.82 | 4
14 | AAATGTAGGTTAGGGTCATTCAGAAAGTAGGGAA | 7.33 | 7.35 | 1.95 | 3.74 | 4.47 | 2.29 | 4.78 | 1.99 | 3.64 | 3.49 | 3.99 | 3.4 | 2.78 | 5.29 | 4.02 | 3.35 | 3.92
15 | CGAACTAGCTCAAAGGACAGTGAAAGGCGACGTA | -0.134 | -0.285 | -0.415 | 0.163 | -0.639 | -0.457 | -0.276 | 0.225 | 0.694 | 0.955 | 0.138 | 0.6 | -0.347 | -0.119 | 0.0409 | -0.622 | -0.00865
16 | CGAACTAGGTGACCAGGACAGTGAAGAGGTTGGA | 7.15 | 7 | -0.325 | -0.217 | -0.13 | -0.15 | 0.228 | -0.394 | 0.744 | 1.03 | 0.633 | 0.705 | -0.229 | 0.65 | 1.36 | 0.885 | -0.155
17 | ATATGTAGGTTAGGGTCAATCAGAAAGTAGGGAA | 6.1 | 6.62 | 1.96 | 2.82 | 3.61 | 1.38 | 4.43 | 1.88 | 3.59 | 3.59 | 4.12 | 3.71 | 1.23 | 5.05 | 3.83 | 2.6 | 2.43
18 | CGAACTAGGTCAAAGGACAGTGACAGGCGACGTA | 8.32 | 8.4 | 1.51 | 1.78 | 1.3 | 0.0588 | 2.47 | 0.339 | 4.01 | 3.39 | 4.39 | 5.1 | 1.78 | 3.89 | 2.69 | 0.589 | 0.435
19 | ATATGTTGGTTAGGGTCATTCAGAAAGTAGGGAA | 1.44 | 2.45 | 1.7 | 3.53 | 4.44 | 2.69 | 4.96 | 2.67 | 3.2 | 3.19 | 3.79 | 2.71 | 2.64 | 5.05 | 4.08 | 3.71 | 4.01
20 | CGAACTAGGTAACCAGGACAGTGAAGAGGTTGGA | 6.32 | 5.77 | -0.0996 | 0.22 | -0.312 | 0.0727 | -0.0151 | -0.648 | 0.0285 | 0.378 | 0.0852 | 0.279 | -0.359 | 0.345 | 1.37 | 0.609 | -0.193
21 | CAAACTAGGTCAAAGGACAGTGAAAGGCGACGTA | 8 | 8.6 | 4.51 | 2.88 | 1.45 | 0.371 | 2.48 | 0.774 | 3.99 | 2.87 | 3.97 | 4.47 | 1.68 | 2.86 | 2.78 | 0.733 | 0.509
22 | ATATGTAGGTTAGGGTCATCCAGAAAGTAGGGAA | 6.49 | 6.96 | 3.77 | 6.33 | 4.46 | 1.88 | 5.12 | 2.64 | 3.55 | 3.38 | 4.31 | 3.5 | 2.19 | 5.6 | 4.15 | 3.73 | 3.58
23 | CGAACTTGGTCAAAGGACAGTGAAAGGCGACGTA | 0.58 | 1.75 | -0.436 | 0.499 | -0.152 | -0.326 | 0.232 | -0.498 | 1.83 | 1.3 | 1.24 | 1.69 | -0.0652 | 0.736 | 0.657 | -0.391 | -0.0452
24 | ACATGTAGGTTAGGGTCATTCAGAAAGTAGGGAA | 5.77 | 5.83 | 3.59 | 3.84 | 4.47 | 2.63 | 5.07 | 1.97 | 3.61 | 3.51 | 4.16 | 3.32 | 3.02 | 5.14 | 4.05 | 3.66 | 3.75
25 | ATATGTAAGTTAGGGTCATTCAGAAAGTAGGGAA | 1.38 | 2.41 | 1.73 | 2.2 | 4.63 | 1.59 | 5.07 | 1.77 | 3.23 | 3.04 | 4 | 3.02 | 2.47 | 5.33 | 4.05 | 2.85 | 3.96
26 | CGAACTACGTCACCAGGACAGTGAAGAGGTTGGA | 0.112 | 0.232 | -0.216 | 0.245 | -0.245 | -0.301 | 0.0876 | -0.285 | -0.125 | 0.196 | 0.119 | 0.277 | -0.206 | 0.256 | 1.27 | 0.657 | 0.0213
27 | ATATGTAGGTTAGGGTAATTCAGAAAGTAGGGAA | 6.57 | 6.48 | 2.48 | 2.03 | 0.958 | 1.34 | 1.34 | 1.87 | 1.33 | 1.35 | 1.05 | 0.966 | 0.835 | 1.16 | 1.72 | 1.34 | 1.11
